In the library only some 7.3% were active in any assay of this set; here they are far more common.
ELG1 genotoxic: inducers of genotoxicity in HEK293T ELG1-luciferase cells; HEK293T ELG1-luciferase reporter, luminescence, 16 h; Potency, µM (doses to about 46 µM), actives largely listed as activators; hit rate 1.3% among 330,000; also: nearly all actives have a fitted effect of over 60% in size
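Cells (2,000/well) expressing the ELG1-luciferase fusion are dosed by pin tool and kept 16 hr at 37 °C, 5% CO2. Signal comes from ONE-Glo luciferase reagent after 30 min at room temperature.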
NPC1 promoter act: activators of NPC1 promoter | Potency, µM (top dose mostly 9.22 µM), actives largely listed as activators | Huh7 NPC1 promoter luciferase reporter, 24 h | hit rate 2.4% among 320,000 | AID 485313; also: nearly all actives have a fitted effect of over 60% in size
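Luminescence read-out of NPC1 promoter-driven luciferase in stably transfected Huh7 cells; compounds delivered in DMSO and left 24 h at 37C, 5% CO2, qHTS titration format.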
p53 reactivation: re-activators of mutant p53. hit rate 0.063% among 320,000. H1299 p53-A138V BP100-luciferase reporter, luminescence, 24 h. Potency, µM (series often up to 92.2 µM), usual class: activators; also: nearly all actives have a fitted effect of over 45% in size
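p53-null H1299 cells stably carrying temperature-sensitive p53-A138V and a BP100-luciferase reporter were pinned with compounds (4-point, 1:5 series) and held 24 hrs at 37 deg C. Luminescence was read 10 min after detection reagent.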
Rab9 promoter act: activators of Rab9 promoter; AID 485297; Potency, µM (titrated, usually from 9.22 µM), usual class: activators; hit rate 2.8% among 320,000; Huh7 Rab9 promoter-luciferase reporter, luminescence, 24 h; also: nearly all actives have a fitted effect of over 60% in size
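Cell-based reporter: Huh7 stable for Rab9 promoter-driven luciferase, plated in reduced-serum medium with 10% FBS at 1500 cells/well, compound-treated 24 h at 37 °C, luminescence read after 10 min reagent.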
SMN2 splice enh: SMN2 splice variant enhancement; Potency, µM (top dose mostly 46.1 µM), usual class: activators; hit rate 2.8% among 210,000; HEK293 SMN2-luciferase splicing reporter, luminescence, 30-36 h; also: nearly all actives have a fitted effect of over 55% in size
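qHTS luciferase splicing reporter: luminescence rises when SMN2 exon 7 is included in transfected HEK293 cells. Compound exposure lasted 30-36 h at 37C, with 4.5 mM final sodium butyrate as control, followed by a ONE-Glo read.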
FLuc modulator: inhibits or activates purified firefly luciferase, miR-21 counter-screen; Potency, µM (highest dose often 57.5 µM), actives largely listed as inhibitors; P08659; purified FLuc, Km substrates, luminescence inhibition; hit rate 6.9% among 360,000; also: nearly all actives have a fitted effect of over 55% in size
Target sequence (P08659 whole entry, looked up): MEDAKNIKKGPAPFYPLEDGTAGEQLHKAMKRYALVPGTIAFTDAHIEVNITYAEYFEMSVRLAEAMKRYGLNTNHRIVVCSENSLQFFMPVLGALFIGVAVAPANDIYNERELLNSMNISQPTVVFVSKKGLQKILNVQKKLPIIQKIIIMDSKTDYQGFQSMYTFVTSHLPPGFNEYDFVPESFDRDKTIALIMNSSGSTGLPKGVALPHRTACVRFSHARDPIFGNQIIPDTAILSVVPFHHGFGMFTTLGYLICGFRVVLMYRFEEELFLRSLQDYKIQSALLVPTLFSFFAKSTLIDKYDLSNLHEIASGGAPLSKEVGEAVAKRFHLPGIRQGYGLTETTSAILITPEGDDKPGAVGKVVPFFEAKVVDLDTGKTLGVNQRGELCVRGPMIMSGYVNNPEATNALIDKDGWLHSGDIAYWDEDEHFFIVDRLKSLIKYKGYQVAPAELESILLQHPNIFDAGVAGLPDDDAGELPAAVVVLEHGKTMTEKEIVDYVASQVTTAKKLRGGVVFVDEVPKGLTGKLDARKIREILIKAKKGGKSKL
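Biochemical qHTS of compounds, final roughly 60 µM downward over six points, against 10 nM purified firefly luciferase using Km concentrations of substrates (10 uM D-luciferin, 10 uM ATP) in Tris acetate pH 7.5 buffer; luminescence output.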
A number is an active result; . = inactive; ? = inconclusive; / = not tested or not shown; [ ] = dose if it differs, or a comment. Calls follow the shape of the dose curve; as a rule, active = well fitted curve in the direction sought with a large enough effect; inconclusive = small, poorly fitted or top-dose-only effect, or another doubt; inactive = no such curve, though single readings can be large; an effect the other way counts as inactive or inconclusive.

SMILES	ELG1 genotoxic	NPC1 promoter act	p53 reactivation	Rab9 promoter act	SMN2 splice enh	FLuc modulator
C/C(=N\NC(=O)c1cccc(S(=O)(=O)Nc2cccc(Cl)c2)c1)c1cccs1	.	.	.	.	/	.
CCCCOc1cccc(C(=O)N(Cc2cccs2)c2ccc(OC)cc2)c1	/	/	/	/	/	.
CC#N	/	/	/	/	.	/
COc1cc(/C=N/N2CCN(Cc3ccc(C)cc3)CC2)cc(OC)c1O	.	.	.	.	/	.
Cc1ccccc1-c1noc(-c2cccnc2N(C)Cc2ccc(Cl)cc2)n1	/	/	/	/	/	.
C=CCNC(=O)C1CC(=O)N(c2ccc(OCc3ccc(F)cc3)cc2)C1 (centres undefined)	18.3µM	1.12µM	?	1.41µM	/	7.57µM
O=C(Nc1cccc(F)c1)c1ccc2c(c1)OCO2	5.2µM	2.8µM	.	1.6µM	6.3µM	11µM
O=C(Nc1ccc2c(c1)nc1n2CCSC1)c1ccccc1	?	?	.	3.5µM	11µM	11µM
CCOc1ccc(N2CC(C(=O)NCCc3ccccc3)CC2=O)cc1 (centres undefined)	.	.	.	.	/	.
CN(C)/C=C/C(=O)c1cnc(-c2ccccn2)s1	.	3.16µM	.	1.58µM	11.2µM	?
Clc1ccc(/C=N/c2c(-c3ccco3)nc3ccccn23)cc1	?	.	.	?	.	15µM
CN(C)/C=C/C(=O)c1cnc(-c2ccccc2Cl)s1	?	2µM	.	1.26µM	12.6µM	9.53µM
COc1ccc(Nc2nc(-c3cccc(OC)c3O)nc3ccccc23)cc1	.	?	.	.	/	3.8µM
COc1cccc(-c2ccc(-c3noc(-c4ccccc4Br)n3)c(OC)n2)c1	/	/	/	/	.	?
CCO[C@@H]1OC(C(=O)NCc2ccccc2)=C[C@H](c2coc3ccccc3c2=O)[C@H]1CCCO	.	.	.	.	/	.
O=C(NCCN1CCOCC1)c1ccc(Cl)c(S(=O)(=O)NCc2ccccc2)c1	.	/	.	/	/	/
Cc1ccccc1-c1nc2c(c(SCc3cccc(Cl)c3)n1)Cc1c(CO)cnc(C)c1O2	/	/	/	/	/	.
Cc1cccc(NC(=O)c2sc3nc4c(cc3c2N)CCCCCC4)c1C	/	/	/	/	.	.
COc1ccc(NC(=O)/C=C/c2ccc(OC(F)F)cc2)cn1	.	.	.	.	/	12µM
NS(=O)(=O)c1ccc(NC(=O)COC(=O)COc2cccc(C(F)(F)F)c2)cc1	.	.	.	.	/	13µM
Cc1ccc(-c2cc(C(=O)Nc3ccc(S(=O)(=O)Nc4onc(C)c4C)cc3)c3ccccc3n2)cc1	.	.	.	.	.	13.5µM
CC(Oc1ccc(Cl)cc1Cl)C(=O)Nc1ccc2oc(-c3ccncc3)nc2c1 (centres undefined)	.	.	.	.	/	.
Fc1ccc(Nc2nc3ccccc3s2)cc1	?	?	.	2.5µM	13µM	7.6µM
CCOc1ccc(C2CC(=O)c3c([nH]c(C(=O)OC4CCCCCC4)c3C)C2)cc1 (centres undefined)	/	/	/	/	.	.
COc1ccc2c(c1)O[C@@H](c1ccc3c(c1)OCO3)[C@H](O)C2=O	/	/	/	/	20µM	/
SMILES	ELG1 genotoxic	NPC1 promoter act	p53 reactivation	Rab9 promoter act	SMN2 splice enh	FLuc modulator
Nc1ccc2oc(-c3cccc(Br)c3)nc2c1	2µM	1.1µM	.	1.1µM	14µM	2.7µM
Fc1ccc(-c2nnc(Cc3nnc(-c4ccc(F)cc4)o3)o2)cc1	.	.	.	.	.	.
O=C(CCc1nnc(-c2ccccc2)o1)NC1CCCCC1	?	.	?	?	/	17µM
O=C(Oc1ccc2ccc(=O)oc2c1)c1ccc([N+](=O)[O-])cc1	.	.	/	.	/	.
COc1cc(C(=O)Nc2cc(C)c(OCC(=O)N3CCOCC3)c(C)c2)cc(OC)c1OC	.	.	.	.	/	.
COc1ccc(N(C(=O)c2ccc(OC)c(OC)c2)S(=O)(=O)c2ccc(Cl)cc2)cc1	/	/	/	/	.	.
Cc1ccccc1C(=O)Nc1cccc(C(=O)N/N=C/c2ccccn2)c1	.	.	.	.	/	?
Cc1ccc(C(=O)Cn2nnc3ccccc32)cc1	?	1.41µM	.	1.58µM	?	5.36µM
CC(C)C(=O)Nc1cccc(-c2nc3ccccc3o2)c1	?	.	.	.	.	.
COCc1nnc(NC(=O)c2cccc(NC(=O)c3ccccc3)c2)s1	.	.	.	.	/	19µM
COc1ccccc1C(=O)COC(=O)COc1cccc2c1OC(C)(C)C2	9.2µM	2µM	?	2.5µM	/	4.8µM
CCOc1ccc(-c2cc(CCCC(=O)NCCc3ccc(SC)cc3)no2)cc1	/	/	/	/	.	12µM
COc1cc(-c2nc(CN3CCCCC3CCNC(C)=O)c(C)o2)ccc1F (centres undefined)	.	.	.	.	/	.
O=C(Nc1ccccc1)N(Cc1cccs1)c1ccc(F)cc1	/	/	/	/	/	.
CC1CCN(CC2CCN(C(=O)NCc3ccccc3)CC2)CC1	/	/	/	/	/	.
COc1ccc(-c2cc3nc(-c4ccc(C)cc4)cc(C(F)(F)F)n3n2)cc1	/	/	/	/	.	.
COc1ccc(-c2nc(C#N)c(NCc3ccco3)o2)cc1	?	?	.	?	20µM	13.5µM
COC(=O)c1cc(Cl)ccc1NC(=O)CSc1ncc(S(=O)(=O)c2ccc(Br)cc2)c(=O)[nH]1	/	/	/	/	.	10.7µM
Cc1nn(C)cc1/C=C1\SC(=S)NC1=O	.	.	.	.	.	?
COc1ccc(NC(=O)c2ccc(-c3ccccc3C(F)(F)F)o2)cc1	.	.	.	.	.	19µM
CC(C)c1nc2ccc(NC(=O)C34CC5CC(CC(C5)C3)C4)cc2[nH]1	.	.	.	.	.	15µM
Oc1ccc(/C=N/N=C/c2ccc(O)cc2)cc1	.	.	.	.	.	7.6µM
Cc1ccc(S(=O)(=O)n2nc(C)c(S(=O)(=O)N3CCC(C)CC3)c2C)cc1	/	/	/	/	/	.
COC(=O)c1ccc(NC(=O)Cc2ccccc2)cc1	?	3.98µM	.	2.51µM	.	15.1µM
CCOC(=O)c1ccc(NS(=O)(=O)c2ccc3c(c2)CCN3C(=O)CC)cc1	/	/	/	/	.	.
SMILES	ELG1 genotoxic	NPC1 promoter act	p53 reactivation	Rab9 promoter act	SMN2 splice enh	FLuc modulator
COc1ccc(/C=N/NC(=O)c2ccc(-c3ccccc3)cc2)cc1O	.	.	.	.	.	?
COc1cc(NC(=S)N2CCN(C/C=C/c3ccccc3)CC2)cc(OC)c1	.	.	.	.	.	.
N#C/C(=C/c1ccc(N2CCCCC2)o1)C(=O)Nc1ccc2ccccc2c1	.	.	.	.	.	3.4µM
COc1ccccc1/C=C/C=N/NC(=O)c1ccco1	?	?	.	?	/	17µM
COc1cccc(-c2ncc3ccccc3c2COC(=O)c2cccc(Br)c2)c1	.	.	.	.	/	.
CCCOc1cccc(C(=O)Nc2ccc3c(c2)OCCO3)c1	2.3µM	3.2µM	.	?	/	0.95µM
O=C(NNc1nc2c(F)cccc2s1)c1ccc(F)cc1	.	.	.	.	.	.
CC(=O)c1cccc(NC(=O)c2ccc(CN3CCc4ccccc4C3)cc2)c1	.	.	/	.	/	?
